What is called AC50 is the midpoint of the concentration-response curve, whichever way the signal moves.

Values joined by “and” are separate entries in the source; they are usually repeats but may differ in a detail not shown here. Identical values can stand only once. The whole screen tested about 16,000 compounds, of which about 5,700 (36%) were called active. Not shown: some 24% with an inconclusive outcome. The list shows a part of the results. A number with no mark means an inactive call. The call rests on the fitted dose curve; in most records, active means well fitted curve in the direction sought with a large enough effect; inconclusive means small, poorly fitted or top-dose-only effect, or effect the other way; inactive means no such curve, though single readings can be large or run the other way.

The text below walks through data of PubChem BioAssay AID1851 (National Center for Advancing Translational Sciences (NCATS), 2009).
On the % scale 0 is the no-effect control and ±100 the full control effect.

For this assay, the target named is Cytochrome P450 1A2 (Homo sapiens) (UniProt P05177). Put plainly: Cytochrome panel assay with activity outcomes. Conditions: recombinant CYP, pro-luciferin dealkylation, luminescence, p450-cyp1a2; series mostly up to 57.1 µM; activity, negative = inhibition: at the top concentration.
Cytochrome P450 1A2 (Homo sapiens), sequence (P05177 whole entry, looked up): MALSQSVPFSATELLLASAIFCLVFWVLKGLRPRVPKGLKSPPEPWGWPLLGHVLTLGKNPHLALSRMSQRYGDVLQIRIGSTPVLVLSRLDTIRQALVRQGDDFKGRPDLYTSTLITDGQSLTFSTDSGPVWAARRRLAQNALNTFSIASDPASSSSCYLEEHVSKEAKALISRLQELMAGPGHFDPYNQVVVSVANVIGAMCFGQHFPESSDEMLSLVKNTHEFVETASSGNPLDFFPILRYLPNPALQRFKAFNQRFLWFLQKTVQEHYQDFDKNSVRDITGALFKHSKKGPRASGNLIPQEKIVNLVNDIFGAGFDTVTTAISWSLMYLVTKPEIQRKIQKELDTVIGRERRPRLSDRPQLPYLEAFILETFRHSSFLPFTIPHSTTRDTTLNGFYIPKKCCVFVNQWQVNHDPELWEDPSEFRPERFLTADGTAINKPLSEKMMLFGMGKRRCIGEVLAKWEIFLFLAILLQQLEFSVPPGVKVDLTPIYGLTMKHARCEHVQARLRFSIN
`N#Cc1ccc(CN2CC3(CCN(C(=O)c4cc(C(F)(F)F)cc(C(F)(F)F)c4)CC3)C2)cc1`: the “activity, negative = inhibition” value was -2.91%. Regarding `Cc1cc(C)c2c(N=NN(C)C)[nH]nc2n1`, the AC50 is 2240 nM (active).

For `N=C(N)SCc1nc(-c2ccc(Cl)cc2)no1`, the AC50 was 1260 nM (active).

Turning to `COn1c(SCc2ccc(C)cc2C)nc2ccccc2c1=O`, the AC50 is 8910 nM (active). On to `Clc1ccc(C=Nc2ccc3c(c2)Cc2ccccc2-3)c(Cl)c1`, for which the AC50 was 794 nM (active). Take `COc1ccc(NC(=O)N2CC[C@@]3(CCCN(C(=O)c4cccn4C)C3)C2)cc1`: the “activity, negative = inhibition” value was -11.7%.

In the case of `COc1ccc(C(=O)Nc2ccc(S(=O)(=O)N3CCOCC3)cc2)cc1OC`, the “activity, negative = inhibition” value was 7.02%. With `NS(=O)(=O)c1cc2c(cc1Cl)=NC(CCC(=O)O)=NS=2(=O)O`, the activity, negative = inhibition is 4.98% [at 11.4 µM]. With `CC(C)(C)C(=O)NC(Nc1cccc2cccnc12)C(Cl)(Cl)Cl` (centres undefined), the AC50 was 20000 nM (active). Still for that read-out and setting: to `Cn1cccc1C(=O)N1CCC[C@@]2(CCN(c3ccncc3)C2)C1` belongs 12600 nM (active); to `CCN(CC)c1ccc2c(Cl)cc(=O)oc2c1`, 891 nM (active); to `N#Cc1cccc(-c2ccc3ncnc(NC4CCNCC4)c3c2)c1`, 15800 nM (active).

In the case of `COc1ccccc1/C=C/C(=O)c1ccc(Cl)cc1`, the AC50 was 3550 nM (active). Consider `Cc1n[nH]c(C)c1S(=O)(=O)N1CCC(C(=O)O)CC1`, for which the “activity, negative = inhibition” value is 1.2%. For the molecule `CCN(CC)C(=O)COc1ccc(S(=O)(=O)N2CCOCC2)cc1`, the “activity, negative = inhibition” value was 2.65%.

Regarding `Cn1c(=O)[nH]c(=O)c2c1nc(CN1CCOCC1)n2Cc1ccccc1`, the “activity, negative = inhibition” value was 2.89%. For the molecule `COc1cccc(-c2nccc(NCc3cccs3)n2)c1`, the half-maximal activity concentration (AC50) was 200 nM (active). Still for that read-out and setting: to `CS(=O)(=O)c1ccccc1COC(=O)Nc1ccc(Cl)cc1` belongs 17800 nM (active); to `Cc1cccc(CNc2nc(-c3ccccc3CN(C)C)nc3ccccc23)c1`, 3160 nM (active); to `CCCCCc1nc2c(=O)[nH]c3ccccc3c2o1`, 398 nM (active). On to `N#Cc1nc(COc2ccccc2Cl)oc1NCc1ccco1`, for which the AC50 is 14100 nM (active).

For the molecule `Cc1ccc(C)c(NC(=O)Cn2c([N+](=O)[O-])cnc2C)c1`, the “activity, negative = inhibition” value is -3.91%. For the molecule `O=C(CP(=O)(c1ccccc1)c1ccccc1)Nn1cnnc1`, the “activity, negative = inhibition” value was -30%. Same read-out and setting: to `CON(C)C(=O)c1nnc2c3ccccc3n(S(=O)(=O)c3ccc(C)cc3)c2n1` belongs -0.532% [at 11.4 µM] and -0.966% [at 11.4 µM]. Take `CN1CCC2(CC1)CCN(C(=O)c1cc(C(F)(F)F)cc(C(F)(F)F)c1)CC2`: the “activity, negative = inhibition” value is -5.41%. Still for that read-out and setting: to `CC(C)C(O)(C(C)C)C(C)C` belongs -8.65% [at 11.4 µM]. As for `c1cncc(-c2ccc3ncnc(NC4CCNCC4)c3c2)c1`, the concentration at half-maximal activity (AC50) is 12600 nM (active). The same measure, in the same setting: to `CCOC(=O)c1ccc(Nc2nc(C(=O)OCC)nc3ccccc23)cc1` belongs 891 nM (active); to `CS(=O)(=O)Nc1cccc(-c2nc(Nc3ccccc3)c3ccccc3n2)c1`, 794 nM (active); to `Cc1ccc(/C=N/n2c(COc3ccccc3)n[nH]c2=S)s1`, 501 nM (active). In the case of `CCn1c2ccccc2c2nnc(NCCCO)nc21`, the AC50 was 1580 nM (active). With `N[C@@H](Cn1ccc(=O)n(Cc2ccccc2C(=O)O)c1=O)C(=O)O`, the “activity, negative = inhibition” value is -16.3%. For `CC[C@@H]1OC(=O)[C@H](C)[C@H](O[C@@H]2C[C@](C)(OC)[C@H](O)[C@H](C)O2)[C@H](C)[C@H](O[C@@H]2O[C@@H](C)C[C@@H](N(C)C)[C@@H]2O)[C@](C)(O)C[C@H](C)C(=NOCOCCOC)[C@H](C)[C@H](O)[C@]1(C)O`, the activity, negative = inhibition was -3% [at 25.6 µM]. Regarding `COc1cc(/C=N/NC(=O)c2cccs2)ccc1OCc1ccccc1`, the half-maximal activity concentration (AC50) is 794 nM (active). In the case of `COCC(C)NCc1cccc(C)c1` (centres undefined), the “activity, negative = inhibition” value was -15.4%. As for `CC(Oc1ccc(-c2ccccc2)c(F)c1)c1ccn(S(=O)(=O)c2ccc(Cl)cc2)n1` (centres undefined), the “activity, negative = inhibition” value is -15.3%. As for `Cc1cc(O)c(C(C)C)cc1N=Cc1ccccc1O`, the AC50 is 1580 nM (active). The same measure, in the same setting: the same measure for `CN(C)c1ccc(-c2cc(N(C)Cc3ccco3)ncn2)cc1`: 316 nM (active); for `COc1c2occc2c(OC)c2c(=O)cc(C)oc12`: 20 nM (active). Take `CC1(C)OCC([C@H](O)C2=CCCCC2=O)CO1`: the activity, negative = inhibition is -1.5% [at 11.4 µM]. The same measure, in the same setting: to `Oc1ccc(Cl)cc1C=Nc1cnc2ccccc2c1` belongs -13.2% [at 2.29 µM]; to `COc1ccc(NC(=O)N2CC3(CCN(C(=O)c4cnccn4)CC3)C2)cc1`, -0.562%; to `CCc1ccccc1NC(=O)c1ccc(F)c(S(=O)(=O)N2CCC(C(N)=O)CC2)c1`, 1.23%. On the same count and under the same terms, to `CC(=O)Nc1ccc(C#Cc2ccc(NC(C)=O)cc2)cc1` belongs 2.37%. Turning to `CC(=O)Nc1ccc(-c2cc(-c3ccc(NC(C)=O)cc3)nc(-c3ccccc3)n2)cc1`, the “activity, negative = inhibition” value was 2.96%. On to `COc1ccccc1CN1CC2(CCN(C(=O)c3ccncc3)CC2)C1`, for which the “activity, negative = inhibition” value was -10.9%. As for `CC1(C)CC2(CC(c3cccs3)c3cc(Cl)c(O)cc3O2)NC(=S)N1` (centres undefined), the “activity, negative = inhibition” value was -22.7%.

On to `Cc1ccccc1OCC(O)Cn1c2ccccc2c2ccccc21` (centres undefined), for which the AC50 is 1780 nM (active).

`CCC(C)(C(=O)NC1CCCC1)N(Cc1ccco1)C(=O)c1ccccn1` (centres undefined): the AC50 result is “inactive”. Same read-out and setting: to `COc1ccc2c(Cc3c4ccccc4cc4ccccc34)cncc2c1O` belongs 126 nM (active); to `O=c1c2ccccc2sc2c(CO)ccc(NCCN3CCCCC3)c12`, 1580 nM (active). On to `O=c1cnc2cnc(Nc3ccccc3)nc2n1Cc1cccs1`, for which the concentration at half-maximal activity (AC50) was 1000 nM (active).

`O=C(c1cc(C(F)(F)F)cc(C(F)(F)F)c1)N1CCC2(CC1)CN(Cc1ccccc1)C2`: the “activity, negative = inhibition” value is 10.2%.

Regarding `O=C(O)CC1(CC(=O)O)Nc2ccccc2SC1=O`, the activity, negative = inhibition is 2.04% [at 2.29 µM]. As for `Cc1cccc(C(=O)NC2CCN(C(=O)N3CCOCC3)CC2)c1`, the “activity, negative = inhibition” value is -14.5%.

With `COCC(=O)N1CCC2(CC1)CCN(c1ccccn1)CC2`, the “activity, negative = inhibition” value is -5.05%. On the same count and under the same terms, the same measure for `O=C1OC(OC2CCCCC2)(c2ccccc2)c2ccccc21` (centres undefined): -10.7%. Regarding `CC[N+](C)(CC)CCN1C(=O)c2ccccc2S1(=O)=O`, the activity, negative = inhibition is -12.1% [at 11.4 µM]. Same read-out and setting: the same measure for `CCCNC(=O)OC[C@@H]1O[C@H](CCON=C(C)C)C=C[C@@H]1Oc1ccc(OC)cc1`: -2.59% [at 11.4 µM]. Take `COCCNc1nc(-c2cccc(NS(C)(=O)=O)c2)nc2ccccc12`: the AC50 is 3160 nM (active). As to `O=C(/C=C/c1cc2c(cc1Br)OCO2)NCc1ccc(Cl)cc1`, the AC50 was 1580 nM (active). As to `O=C(CN1CCN(S(=O)(=O)c2ccc(F)cc2)CC1)Nc1ccc(Cl)c(C(F)(F)F)c1`, the “activity, negative = inhibition” value is -20.6%.

On to `Cn1c(=O)c2[nH]c(CCCCc3nc4c([nH]3)c(=O)n(C)c(=S)n4C)nc2n(C)c1=S`, for which the activity, negative = inhibition is -13.8% [at 2.29 µM]. Take `COc1ccc2[nH]cc(CCNc3ccnc(-c4ccccc4Cl)n3)c2c1`: the AC50 is 398 nM (active). Still for that read-out and setting: to `FC(F)(F)c1cccc(NC(=S)Nc2cccc(Cl)c2)c1` belongs 5010 nM (active).

Consider `CC1CCN(C(=O)Nc2ccc3nsnc3c2)CC1`, for which the AC50 was 11200 nM (active).

On to `COc1cc(OC)c(C(=O)CCCCN2CCC3(CC2)NC(=O)NC3=O)cc1NS(=O)(=O)c1ccc(C(F)(F)F)cc1`, for which the “activity, negative = inhibition” value is -5.7%. As to `O=C(Oc1ccccc1)N1CCC2(CCCN(c3cccc(-c4ccccc4)c3)C2)CC1`, the “activity, negative = inhibition” value is -15.2%. Same read-out and setting: to `Cc1ccc(C(C(=O)NCc2ccco2)N(C(=O)CNC(=O)c2cccs2)c2ccc(C)cc2)cc1` (centres undefined) belongs -2.44%. Turning to `CCNc1ncc2nc(CCc3ccccc3)c(=O)n(C3CC3)c2n1`, the AC50 is 3160 nM (active). On the same count and under the same terms, the same measure for `c1csc(CNc2nc(-c3ccc4c(c3)OCO4)nc3ccccc23)c1`: 794 nM (active); for `NS(=O)(=O)c1ccc(NCc2ccccc2OCc2ccccc2F)cc1`: 14100 nM (active). As to `COc1ccccc1-c1nnc(NC(C)=O)s1`, the AC50 was 1260 nM (active). Take `CC(C)(C)C1CCC(OCC(O)CN2CCN(c3ccccc3)CC2)CC1` (centres undefined): the “activity, negative = inhibition” value is -2.29%. For `COc1cccc([C@@H]2Oc3ccc(OC)cc3/C(=N/O[C@@H](C)CN3CCCc4nc(C)c(C)cc43)[C@@H]2O)c1`, the activity, negative = inhibition is 2.03% [at 11.4 µM].

Consider `CCC(=O)N1CCc2cc(S(=O)(=O)NC(C(=O)NCc3ccc(F)cc3)C(C)C)ccc21` (centres undefined), for which the “activity, negative = inhibition” value was -20.8%. On to `COc1ccc(NC(=O)NCc2cccn2C)c(OC)c1`, for which the AC50 is 15800 nM (active). Same read-out and setting: to `CC(=O)NCCNc1nc(-c2ccc3c(c2)OCO3)nc2ccccc12` belongs 2510 nM (active). `CC1=NN(c2ccccc2)C(=O)/C1=C\N1CC(C)OC(C)C1` (centres undefined): the “activity, negative = inhibition” value was -23.7%. As to `COc1ccc(O[C@H]2C=C[C@@H](c3ccccc3)O[C@H]2COC(=O)CC/C(C)=N/O[C@@H]2O[C@H](COC(C)=O)[C@H](OC(C)=O)[C@H](OC(C)=O)[C@H]2OC(C)=O)cc1`, the activity, negative = inhibition was 7.86% [at 11.4 µM].

Consider `Cc1noc(C)c1-c1nc(Nc2ccc(F)cc2)c2ccccc2n1`, for which the AC50 is 251 nM (active). For `Nc1ncnc2c1ncn2[C@H]1O[C@@H](CO)[C@@H](O)[C@H]1N`, the activity, negative = inhibition was -8.67% [at 11.4 µM]. For `Cc1cc(C)nc(Nc2n[nH]c(COc3cccc4ccccc34)n2)n1`, the half-maximal activity concentration (AC50) is 15800 nM (active). The same measure, in the same setting: to `CCNc1ncc2nc(C)c(=O)n(C3CC3)c2n1` belongs 5010 nM (active).

With `COc1ccc2ccccc2c1/C=C\C(=O)c1ccccc1`, the AC50 is 3160 nM (active).

Regarding `COc1ccc(OC)c(C2CC(=O)C3=C(C2)NC(=O)CC3c2ccc(O)c(OC)c2)c1` (centres undefined), the “activity, negative = inhibition” value was -15.2%. On to `CCOc1ccc(-c2nnc3ccc(SC)nn23)cc1`, for which the half-maximal activity concentration (AC50) is 1000 nM (active). Same read-out and setting: to `COc1cc(/C=N/NC(=O)c2ccncc2)ccc1OC(=O)c1ccc([N+](=O)[O-])cc1` belongs “inactive”.

On to `COC(=O)c1ccccc1NC(=O)c1ccc(COc2ccc(C)c(C)c2)o1`, for which the AC50 is 2820 nM (active). In the case of `CC(=O)Nc1ccc2c(c1)C(=Nc1ccc(C(=O)O)cc1)c1ccccc1-2`, the AC50 was 316 nM (active). For the molecule `O=C(O)[C@H]1CC=CC[C@@H]1C(=O)Nc1cccc(O)c1`, the activity, negative = inhibition was -18.8% [at 11.4 µM]. Still for that read-out and setting: the same measure for `CC(C)CNS(=O)(=O)c1cc(C(=O)N2CC(C)OC(C)C2)c(Cl)cc1Cl` (centres undefined): 2.27%.

`COc1ccccc1NC(=O)Nc1nnc(-c2ccco2)s1`: the AC50 was 2000 nM (active). Still for that read-out and setting: the same measure for `COc1ncc2nc(-c3cn(C)c4ccccc34)c(=O)n(C)c2n1`: 1000 nM (active).
